The text below walks through data of PubChem BioAssay (NCATS).

Where “and” joins values, the source holds several entries; their conditions need not be identical. Identical values can stand only once. Records with an inconclusive call do not appear. Calls of active or inactive are those of the source. Unless noted, the call rests on the fitted dose curve; in most records, active means well fitted curve in the direction sought with a large enough effect; inconclusive means small, poorly fitted or top-dose-only effect, or another doubt; inactive means no such curve, though single readings can be large; an effect the other way counts as inactive or inconclusive.

Experiment [1] can be described thus: qHTS Assay for Lipid Storage Modulators (AID 1519; calls by dose curve). To be noted: Drosophila S3 cells, BODIPY lipid droplet/cell ratio, laser cytometry, cells loaded with oleic acid. The method in brief:
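Cells seeded at 5,000 per well were treated with compounds over a concentration series and loaded with oleic acid (400 uM, as added). Lipid droplet fluorescence (488 nm excitation, 500-530 nm channel) was read by laser-scanning cytometry and normalized to 20 uM Triacsin C.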
For orientation: Quantitative high-throughput screening tests each substance at several concentrations.

The target in experiment [2] is Cytochrome P450 3A4 (Homo sapiens) (UniProt P08684). Nature of the experiment: qHTS Assay for Activators of Cytochrome P450 3A4 (AID 885). Further: nearly all actives have a fitted effect of over 65% in size. The method in brief: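 Using 20nM recombinant human CYP3A4 in potassium phosphate (200mM), substrate Luciferin-PPXE at 25uM, luminescent luciferin detection followed a 60-min RT NADPH reaction; data scaled to 57 uM ketoconazole.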
Sequence of Cytochrome P450 3A4 (Homo sapiens) (P08684 whole entry, looked up): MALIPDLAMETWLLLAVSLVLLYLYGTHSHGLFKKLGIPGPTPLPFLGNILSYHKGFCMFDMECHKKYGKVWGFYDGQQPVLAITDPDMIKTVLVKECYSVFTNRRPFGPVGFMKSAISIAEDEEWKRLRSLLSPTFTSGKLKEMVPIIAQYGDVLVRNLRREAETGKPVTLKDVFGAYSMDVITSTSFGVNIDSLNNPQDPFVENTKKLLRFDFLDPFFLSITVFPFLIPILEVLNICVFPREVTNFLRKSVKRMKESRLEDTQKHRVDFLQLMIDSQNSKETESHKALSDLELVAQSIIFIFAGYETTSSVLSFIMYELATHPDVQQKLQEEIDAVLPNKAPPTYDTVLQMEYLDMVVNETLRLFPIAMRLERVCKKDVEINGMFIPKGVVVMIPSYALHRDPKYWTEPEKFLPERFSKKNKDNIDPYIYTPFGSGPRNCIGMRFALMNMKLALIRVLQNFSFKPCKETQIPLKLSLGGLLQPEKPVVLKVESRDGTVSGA

The nature of experiment [3]: Confirmation and Secondary Assay for Modulators of Hemoglobin Beta Chain Splicing at IVS2 654 locus (AID 910).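 Further: per-well total GFP intensity by laser scanning cytometry after 2-day treatment; % of control where 0% means no effect.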 Summed up:
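HeLa cells stably carrying EGFP interrupted by mutant beta-globin IVS2-654 intron (CMV-driven) were treated with compound for 2 days at 37C; corrected splicing was scored as total peak GFP intensity per well (488 nm excitation, 500-520 nm emission).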

The nature of experiment [4]: Confirmation and Secondary Assay for Modulators of Hemoglobin Beta Chain Splicing at IVS2 705 locus (AID 930).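 Further: HeLa cells stably expressing the EGFP-705 splicing reporter; GFP fluorescence per well restored by corrected splicing of the IVS2-705 intron in EGFP; % of control where 0% means no effect.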 The method in brief:
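Assay measures total GFP intensity per well in HeLa EGFP-705 cells after 2 days with compound; mis-splicing normally truncates EGFP, so fluorescence indicates corrected splicing.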

For experiment [5], the target named is Ubiquitin carboxyl-terminal hydrolase 1 (Homo sapiens) (UniProt O94782). Nature of the experiment: Inhibitors of USP1/UAF1: Pilot qHTS (AID 504865). Further: nearly all actives have a fitted effect of over 35% in size. Further: potency means the concentration at half of the fitted maximal effect. Summed up: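 Kinetic fluorescence assay: 1nM USP1/UAF1, 15 min compound preincubation, then 150nM Ub-Rho; 480/540 nm.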
Sequence of Ubiquitin carboxyl-terminal hydrolase 1 (Homo sapiens) (O94782 whole entry, looked up): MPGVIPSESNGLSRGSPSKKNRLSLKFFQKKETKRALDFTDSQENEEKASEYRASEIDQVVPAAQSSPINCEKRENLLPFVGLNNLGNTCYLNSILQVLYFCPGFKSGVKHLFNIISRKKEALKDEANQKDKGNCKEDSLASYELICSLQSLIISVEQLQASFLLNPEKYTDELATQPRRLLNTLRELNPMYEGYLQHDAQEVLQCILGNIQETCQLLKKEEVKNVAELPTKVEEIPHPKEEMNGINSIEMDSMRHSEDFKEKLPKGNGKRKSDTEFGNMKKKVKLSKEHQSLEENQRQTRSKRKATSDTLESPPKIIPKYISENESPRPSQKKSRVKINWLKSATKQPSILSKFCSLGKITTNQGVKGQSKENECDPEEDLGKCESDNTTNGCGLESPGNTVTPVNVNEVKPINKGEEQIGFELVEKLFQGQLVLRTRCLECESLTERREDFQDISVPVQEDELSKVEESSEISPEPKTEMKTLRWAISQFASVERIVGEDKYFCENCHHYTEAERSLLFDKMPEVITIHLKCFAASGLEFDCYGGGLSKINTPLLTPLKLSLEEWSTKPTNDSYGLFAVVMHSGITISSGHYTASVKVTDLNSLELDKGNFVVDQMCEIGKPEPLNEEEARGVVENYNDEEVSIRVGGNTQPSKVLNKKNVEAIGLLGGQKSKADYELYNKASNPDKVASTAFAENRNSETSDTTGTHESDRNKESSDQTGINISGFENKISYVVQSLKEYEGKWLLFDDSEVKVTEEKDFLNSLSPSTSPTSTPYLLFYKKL
The nature of experiment [6]: AP1 Signaling Pathway (AID 357; active means well fitted curve in either direction with a large enough effect, not every such curve was filed as active;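 further: ME-180 reporter cells stimulated with EGF at its EC50 level; on the % scale 0 is the no-effect control and ±100 the full control effect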). The method in brief:
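Read-out was the 460nm/530nm emission ratio (excitation 405nm) after CCF4 loading for 2.5 hours at room temperature. Cells carried an AP-1-driven beta-lactamase reporter, were stimulated with EC50 EGF plus compound for 5 hours, and AC50 values came from titrations.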

Experiment [7] in a line: Stat Signaling Pathway (AID 446; active means well fitted curve in either direction with a large enough effect, not every such curve was filed as active;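 further: ME-180 cervical cancer cells given 40 pM IL-6 alongside compound; SIE-controlled beta-lactamase reporter measured as 460/530 nm FRET emission ratio; on the % scale 0 is the no-effect control and ±100 the full control effect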). Summed up: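 Overnight-plated ME-180 cells bearing a STAT Inducible Element beta-lactamase reporter; 5 h co-exposure to compound and 40 pM IL-6; values normalized to 300 pM IL-6 and 125 nM JAK inhibitor controls.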
Experiment [8] addresses Glucocorticoid receptor (Homo sapiens) (UniProt P04150). Description: GR-EFC Redistribution (AID 451; calls by dose curve; further: potency means the concentration at half of the fitted maximal effect). To be noted: CHO-K1 GR-EFC translocation, beta-gal luminescence, 2 h. The method in brief:
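CHO-K1 cells stably expressing nuclear-localized β-gal enzyme acceptor and GR fused C-terminally to the enzyme donor fragment; ligand-driven nuclear translocation restores β-gal by complementation. Compounds titrated up to 46 uM final, 2 h at 37 °C; luminescence read.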

For experiment [9], the target named is Mitogen-activated protein kinase 10 (Mus musculus) (UniProt Q61831). Description: JNK3 AlphaScreen Assay (AID 530; active means well fitted curve in either direction with a large enough effect, not every such curve was filed as active;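 further: kinase came from lysate of stimulated human HepG2 cells; signal reports phosphorylation of biotinylated GST-cJun 1-79 at Ser73 with 10 µM ATP; on the % scale 0 is the no-effect control and ±100 the full control effect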). Summed up: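 Phosphorylation of biotinylated GST-cJun(1-79) at Ser73 is measured by AlphaScreen proximity luminescence. Enzyme is JNK3 in HepG2 lysates activated with interleukin-1beta and tumor necrosis factor alpha; ATP is 10 uM final.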
In general terms: Alpha assays give light when donor and acceptor beads are brought close together.

In experiment [10] the target is 3',5'-cyclic-AMP phosphodiesterase 4B (Homo sapiens) (UniProt Q07343). Description: qHTS Assay for Inhibitors of PDE-IV (AID 607; active means well fitted activation curve with a large enough effect in the main read-out, with a control signal flat, not every such curve was filed as active; further: % of control where 0% means no effect). Summed up:
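Live HEK293 cells with a modified cyclic nucleotide-gated (CNG) channel report intracellular cAMP via membrane-potential dye fluorescence (ex 535/em 590 nm). Endogenous PDE-IV was targeted. Compounds were tested at up to 22.9 uM final; RO 20-1724 100 uM served as control.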

Experiment [11] is described as follows: Primary qHTS for small molecule stabilizers of the endoplasmic reticulum resident proteome: Secreted ER Calcium Modulated Protein (SERCaMP) assay (AID 1508630). Further: on the % scale 0 is the no-effect control and ±100 the full control effect. The method in brief: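 The SH-SY5Y reporter protocol was run at 3 concentrations up to 38.3 uM (primary) or 11 concentrations (follow-up): 16 h compound, 100 nM thapsigargin for 4 h, then extracellular luciferase luminescence.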

Experiment [12] deals with Cytochrome P450 1A2 (Homo sapiens) (UniProt P05177). Description: p450-cyp1a2 (AID 410; calls by dose curve; further: potency means the concentration at half of the fitted maximal effect;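 on activity change, negative = inhibition: -100% = full effect of reference inhibitor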). Summed up: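 O-Demethylation of luciferin 6' methyl ether by human CYP1A2 is monitored as luciferase luminescence. Substrate sits at Km (100uM); enzyme is 20nM. Values are scaled to 57 uM furafylline as maximal inhibition.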
Sequence of Cytochrome P450 1A2 (Homo sapiens) (P05177 whole entry, looked up): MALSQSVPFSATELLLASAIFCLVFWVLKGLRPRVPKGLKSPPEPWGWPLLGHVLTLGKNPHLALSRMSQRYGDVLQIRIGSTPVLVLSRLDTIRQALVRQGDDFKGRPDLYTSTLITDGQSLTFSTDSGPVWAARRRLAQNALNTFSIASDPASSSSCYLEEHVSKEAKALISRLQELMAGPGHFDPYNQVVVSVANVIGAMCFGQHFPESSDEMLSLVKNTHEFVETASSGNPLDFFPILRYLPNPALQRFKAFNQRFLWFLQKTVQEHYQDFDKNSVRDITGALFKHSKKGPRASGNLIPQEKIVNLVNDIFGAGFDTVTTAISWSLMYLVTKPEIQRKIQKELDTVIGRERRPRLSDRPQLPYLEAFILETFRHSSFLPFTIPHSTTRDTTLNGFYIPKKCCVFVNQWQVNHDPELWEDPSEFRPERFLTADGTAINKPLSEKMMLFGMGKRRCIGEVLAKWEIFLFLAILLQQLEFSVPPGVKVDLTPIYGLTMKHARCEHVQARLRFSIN
In experiment [13] the target is Glucocorticoid receptor (Homo sapiens) (UniProt P04150). Description: GR-GFP Redistribution (AID 450;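 active means compounds whose dose series gives a full or clear partial fitted curve of increased nuclear translocation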; further: potency means the concentration at half of the fitted maximal effect). To be noted: U2OS GR-GFP nuclear translocation, laser cytometry, 2 h.
Sequence of Glucocorticoid receptor (Homo sapiens) (P04150 whole entry, looked up, the tested form may be a part): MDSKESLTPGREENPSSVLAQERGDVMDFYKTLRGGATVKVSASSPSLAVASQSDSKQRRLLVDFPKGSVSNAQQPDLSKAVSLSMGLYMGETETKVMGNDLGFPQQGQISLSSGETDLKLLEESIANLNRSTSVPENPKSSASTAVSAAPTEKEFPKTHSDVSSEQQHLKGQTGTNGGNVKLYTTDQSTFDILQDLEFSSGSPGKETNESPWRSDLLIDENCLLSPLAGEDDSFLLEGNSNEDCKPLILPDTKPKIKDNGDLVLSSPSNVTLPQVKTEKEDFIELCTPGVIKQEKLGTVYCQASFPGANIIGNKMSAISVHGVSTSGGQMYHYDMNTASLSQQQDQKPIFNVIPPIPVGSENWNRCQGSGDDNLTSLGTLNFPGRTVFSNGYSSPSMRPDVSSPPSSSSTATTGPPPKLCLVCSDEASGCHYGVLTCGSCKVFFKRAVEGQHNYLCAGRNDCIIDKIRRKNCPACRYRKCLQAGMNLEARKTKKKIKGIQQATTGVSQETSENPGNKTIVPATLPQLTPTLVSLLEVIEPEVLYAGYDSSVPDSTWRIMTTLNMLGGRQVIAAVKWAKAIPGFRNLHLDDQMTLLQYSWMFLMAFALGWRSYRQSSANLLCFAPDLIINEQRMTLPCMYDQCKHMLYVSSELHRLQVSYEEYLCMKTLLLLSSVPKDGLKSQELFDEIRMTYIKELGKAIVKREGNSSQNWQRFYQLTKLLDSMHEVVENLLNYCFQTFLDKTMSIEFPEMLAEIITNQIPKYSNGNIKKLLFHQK
Experiment [14] has as its target Lysosomal acid glucosylceramidase (Homo sapiens) (UniProt P04062). Nature of the experiment: Glucocerebrosidase-p2 (AID 348; in the data active means potency below about 10 µM; further: potency means the concentration at half of the fitted maximal effect). To be noted: purified GBA, blue fluorogenic substrate, 40 min. Summed up:
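Normal human glucocerebrosidase (0.2 nM) with blue fluorogenic substrate (80 uM final) in citrate/phosphate pH 5.9 with 10mM sodium taurocholate, 0.01% tween-20; 40 min RT, NaOH/glycine stop; fluorescence Ex 365/Em 440; AC50 from a titration from 0.6 nM upwards.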

Experiment [15] concerns the target Cytochrome P450 2D6 (Homo sapiens) (UniProt P10635). Nature of the experiment: qHTS Assay for Inhibitors and Substrates of Cytochrome P450 2D6 (AID 891). Further: nearly all actives have a fitted effect of over 60% in size. Further: potency means the concentration at half of the fitted maximal effect. The method in brief: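 Luminescent read-out of luciferin formed by 5 nM human CYP2D6 demethylating 30 uM Luciferin-ME EGE (Km level) over 60 min at room temperature after NADPH regeneration addition. Data normalized to full inhibition by 1.43 uM quinidine.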

Experiment [16] in a line: NFAT Signaling Pathway (AID 444; active means well fitted curve in either direction with a large enough effect, not every such curve was filed as active). To be noted: Jurkat NFAT-bla M1, carbachol, beta-lactamase ratio, 5 h. The method in brief: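 Jurkat cells carrying an NFAT-driven β-lactamase reporter and co-transfected muscarinic M1 receptor were treated with compound plus carbachol (1 uM final, an EC50 level) for 5 h at 37 °C. CCF4 loading followed for 1 h at RT; 460/530 nm ratio gave %activity.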

For experiment [17], the target named is Cytochrome P450 2C9 (Homo sapiens) (UniProt P11712). Nature of the experiment: qHTS Assay for Inhibitors and Substrates of Cytochrome P450 2C9 (AID 883). Further: on the % scale 0 is the no-effect control and ±100 the full control effect; nearly all actives have a fitted effect of over 60% in size. Summed up:
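CYP2C9 deoxyluciferin hydroxylation, 37C, 60 min with NADPH regeneration; 10nM enzyme, 100uM Luciferin-H (KM). Glo detection reagent stopped reaction; luminescence normalized to sulphaphenazole (57uM) full inhibition.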

Experiment [18] has as its target Cytochrome P450 3A4 (Homo sapiens) (UniProt P08684). Description: qHTS Assay for Inhibitors and Substrates of Cytochrome P450 3A4 (AID 884). Further: potency means the concentration at half of the fitted maximal effect; nearly all actives have a fitted effect of over 50% in size. Summed up:
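Luminescent readout of luciferin produced by CYP3A4 (20 nM) dealkylation of Luciferin-PPXE, 25 uM (its KM). NADPH-driven reaction ran 60 min at RT after 10 min compound preincubation; data scaled to 57 uM ketoconazole as 100% inhibition.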

[19] abbreviates: measured here: cell count channel max response.
Setting [20] is: measured here: lipid channel max response.

Sequence of Cytochrome P450 2D6 (Homo sapiens) (P10635 whole entry, looked up): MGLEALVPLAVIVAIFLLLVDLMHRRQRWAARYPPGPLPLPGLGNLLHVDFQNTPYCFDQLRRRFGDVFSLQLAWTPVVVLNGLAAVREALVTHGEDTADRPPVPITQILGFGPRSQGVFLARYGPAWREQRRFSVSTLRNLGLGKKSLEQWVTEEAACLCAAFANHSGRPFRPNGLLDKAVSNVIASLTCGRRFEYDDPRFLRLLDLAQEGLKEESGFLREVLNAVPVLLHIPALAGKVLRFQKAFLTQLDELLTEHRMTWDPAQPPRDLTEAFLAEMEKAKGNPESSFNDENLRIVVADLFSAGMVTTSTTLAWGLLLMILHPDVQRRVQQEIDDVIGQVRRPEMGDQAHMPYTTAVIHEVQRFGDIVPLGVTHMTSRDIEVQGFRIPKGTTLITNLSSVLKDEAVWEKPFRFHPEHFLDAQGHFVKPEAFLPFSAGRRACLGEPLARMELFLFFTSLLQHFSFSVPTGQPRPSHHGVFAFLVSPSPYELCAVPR
Sequence of 3',5'-cyclic-AMP phosphodiesterase 4B (Homo sapiens) (Q07343 whole entry, looked up): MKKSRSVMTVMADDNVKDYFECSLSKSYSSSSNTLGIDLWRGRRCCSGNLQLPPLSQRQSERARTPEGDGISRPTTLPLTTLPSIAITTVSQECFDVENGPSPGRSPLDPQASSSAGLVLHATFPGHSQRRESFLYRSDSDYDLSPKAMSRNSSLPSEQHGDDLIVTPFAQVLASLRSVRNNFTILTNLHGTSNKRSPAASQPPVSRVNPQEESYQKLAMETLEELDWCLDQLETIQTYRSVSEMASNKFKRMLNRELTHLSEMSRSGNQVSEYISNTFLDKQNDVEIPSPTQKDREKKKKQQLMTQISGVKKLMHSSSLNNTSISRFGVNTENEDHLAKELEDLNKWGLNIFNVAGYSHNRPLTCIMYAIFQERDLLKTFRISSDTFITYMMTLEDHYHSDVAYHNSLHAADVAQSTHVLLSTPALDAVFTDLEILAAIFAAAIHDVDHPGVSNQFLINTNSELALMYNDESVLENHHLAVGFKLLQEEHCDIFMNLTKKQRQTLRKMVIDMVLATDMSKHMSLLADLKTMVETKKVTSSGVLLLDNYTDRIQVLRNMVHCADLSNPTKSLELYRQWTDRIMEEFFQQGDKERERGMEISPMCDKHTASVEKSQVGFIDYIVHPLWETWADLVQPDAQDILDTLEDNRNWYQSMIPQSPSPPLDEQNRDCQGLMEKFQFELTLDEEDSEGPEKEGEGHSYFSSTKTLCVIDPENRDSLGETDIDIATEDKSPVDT
Sequence of Cytochrome P450 2C9 (Homo sapiens) (P11712 whole entry, looked up): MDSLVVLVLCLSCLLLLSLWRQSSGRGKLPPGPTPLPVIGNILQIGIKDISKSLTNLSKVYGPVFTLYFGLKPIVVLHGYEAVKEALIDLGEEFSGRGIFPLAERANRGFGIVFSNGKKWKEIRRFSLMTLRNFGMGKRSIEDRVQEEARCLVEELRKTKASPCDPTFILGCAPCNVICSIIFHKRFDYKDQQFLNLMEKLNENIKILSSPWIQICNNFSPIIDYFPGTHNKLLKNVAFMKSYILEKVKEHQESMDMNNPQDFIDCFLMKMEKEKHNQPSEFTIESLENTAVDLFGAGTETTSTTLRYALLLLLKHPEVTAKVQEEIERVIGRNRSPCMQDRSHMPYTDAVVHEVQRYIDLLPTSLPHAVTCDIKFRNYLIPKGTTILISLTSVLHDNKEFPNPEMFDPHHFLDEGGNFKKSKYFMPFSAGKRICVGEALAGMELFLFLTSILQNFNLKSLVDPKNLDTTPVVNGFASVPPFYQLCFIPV
Sequence of Lysosomal acid glucosylceramidase (Homo sapiens) (P04062 whole entry, looked up): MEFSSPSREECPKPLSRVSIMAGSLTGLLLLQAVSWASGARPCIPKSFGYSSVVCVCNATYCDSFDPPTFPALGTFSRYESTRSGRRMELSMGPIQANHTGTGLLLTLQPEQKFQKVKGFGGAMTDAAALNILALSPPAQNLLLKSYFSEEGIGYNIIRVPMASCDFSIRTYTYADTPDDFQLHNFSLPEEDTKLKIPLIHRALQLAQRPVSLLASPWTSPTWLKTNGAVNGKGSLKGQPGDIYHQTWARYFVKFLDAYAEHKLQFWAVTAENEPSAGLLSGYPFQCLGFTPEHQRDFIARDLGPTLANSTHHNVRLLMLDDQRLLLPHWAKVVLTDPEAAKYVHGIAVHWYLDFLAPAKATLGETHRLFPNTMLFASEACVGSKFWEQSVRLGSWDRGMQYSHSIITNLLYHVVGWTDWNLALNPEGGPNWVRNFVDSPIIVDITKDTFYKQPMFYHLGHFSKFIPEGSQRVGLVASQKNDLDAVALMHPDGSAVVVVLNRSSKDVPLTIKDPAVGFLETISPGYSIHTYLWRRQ

On to `CC(C)[C@@]1(NC(=O)[C@@H]2C[C@@H]3c4cccc5[nH]cc(c45)C[C@H]3N(C)C2)O[C@@]2(O)C3CCCN3C(=O)[C@H](Cc3ccccc3)N2C1=O` (stereo not given in full), for which the activity change, negative = inhibition in experiment [1] (at 57.5 µM (top of the series)) is -0.282% (inactive). In addition, the max response in [1] (setting [19]) is -13.2%; in [1] (setting [20]), -14.4%.

Turning to `O=C1C=CC(=O)c2c(O)cccc21`, the Potency entry in experiment [2], in experiment [3] and in experiment [4] was “inactive” throughout. In addition, the activity change, negative = inhibition in experiment [1] (at 57.5 µM (top of the series)) is 10.3% (inactive). Further, the max response in [1] (setting [19]) was -12.3%; in experiment [1] (setting [20]) it was -1.73%. Also, the Potency in experiment [5] is 8.91 µM (active).

For `CC(C)CN1CCCC2(CCN(C(=O)Oc3ccccc3)CC2)C1`, the compound was classed as inactive in experiment [6], in experiment [7], in experiment [9] and in [11]. For the same compound, the Potency in [8] is > 46 µM (inactive). The Potency result in experiment [10] and in experiment [2] was “inactive” in each case.

Regarding `O=C(OC1CCN(CCCl)CC1)C(c1ccccc1)c1ccccc1`, the compound was classed as inactive in experiment [6], in [7] and in experiment [9]. In addition, the Potency is 12.6 µM (active) in experiment [12], > 46 µM (inactive) in [13] and > 46 µM (inactive) in experiment [8]. The Potency result in experiment [10] and in [2] was “inactive” each time. In addition, in experiment [1] (at 57.5 µM (top of the series)), the activity change, negative = inhibition is 0.755% (inactive). The max response in [1] (setting [19]) is -17.2%; in [1] (setting [20]), -14.8%.

As for `O=C(Oc1ccccc1)N1CCC2(CCCN(Cc3nccs3)C2)CC1`, the figures for the Potency in [14], in [8] and in [15] were > 11.4 µM (inactive), > 46 µM (inactive) and 5.01 µM (active), respectively. The result in experiment [6], in experiment [7], in experiment [9] and in [11] was inactive. For the same compound, the Potency result in [12] and in experiment [2] was “inactive” in each case.

As for `COc1ccc2c(c1O)-c1c(OC)c(OC)cc3c1[C@H](C2)N(C)CC3`, the call in experiment [6], in experiment [7] and in [9] was inactive. The Potency is 10 µM (active) in experiment [12]; > 20.6 µM (inactive) and > 46 µM (inactive) in experiment [13]; > 20.6 µM (inactive) and > 46 µM (inactive) in experiment [8]. Also, the activity change, negative = inhibition in [16] (at 17.2 µM (top of the series)) is -3.12% (inactive); in experiment [1] (at 25.7 µM (top of the series)), 2.04% (inactive). For the same compound, the Potency entry in experiment [10], in experiment [17], in experiment [2], in experiment [15] and in experiment [5] was “inactive” each time. In addition, the max response in experiment [1] (setting [19]) is 5.35%; in experiment [1] (setting [20]), 2.2%.

As to `COc1ccc(NC(=O)N2CC[C@@]3(CCCN(C(=O)Oc4ccccc4)C3)C2)cc1`, the call in experiment [6], in experiment [7], in [9] and in [11] was inactive. The Potency entry in [12], in experiment [10] and in experiment [2] was “inactive” each time. Moreover, in experiment [16] (at 7.69 µM (top of the series)), the activity change, negative = inhibition is 4.32% (inactive). In addition, the results for the Potency in experiment [8] and in [15] were > 46 µM (inactive) and 6.31 µM (active), respectively.

Take `COc1cc2c(cc1-c1cc3cc4ccoc4cc3oc1=O)OCO2`: the Potency in experiment [18] is 0.398 µM (active); in experiment [5], 50.1 µM (active). Further, the Potency entry in experiment [2] and in experiment [4] was “inactive” each time. Besides, the activity change, negative = inhibition in [1] (at 57.5 µM (top of the series)) is 16.5% (inactive). The max response in experiment [1] (setting [19]) stood at 6.63%; in experiment [1] (setting [20]), 25.9%.

Take `COc1ccc2cc1Oc1ccc(cc1)CC1c3cc(c(OC)cc3CCN1C)Oc1c(OC)c(OC)cc3c1C(C2)N(C)CC3` (stereo not given): the activity change, negative = inhibition in experiment [1] (at 57.5 µM (top of the series)) is 6.58% (inactive). For the same compound, the max response was -1.03% in experiment [1] (setting [19]) and 6.79% in experiment [1] (setting [20]).

For `CN1C[C@H](C(=O)N[C@]2(C)O[C@]3(O)[C@H]4CCCN4C(=O)[C@H](Cc4ccccc4)N3C2=O)C[C@H]2c3cccc4[nH]cc(c34)C[C@@H]21`, in [1] (at 25.7 µM (top of the series)), the activity change, negative = inhibition is -4.57% (inactive). Moreover, the max response in [1] (setting [19]) is -15.1%; in experiment [1] (setting [20]), -19.9%.

In the case of `O=C(c1ccco1)N1CCC2(CC1)CN(Cc1ccncc1)C2`, the outcome in experiment [6], in experiment [7], in experiment [9] and in experiment [11] was inactive. Further, the Potency in experiment [8] was > 46 µM (inactive).
